Data taken from PubChem BioAssay (NCI).
This is part of a sample that, as a whole, favours compounds with a hit. Of some 79,000 tested, about 15% had one in any assay. Activity calls are given as the source filed them. Rule as the data show it: active = growth inhibition above about 70%; inactive = the rest.

What was measured:
[1] = NCI Yeast Anticancer Drug Screen. Data for the wt1 strain (AID 149);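 also: 0% = growth of vehicle-treated wt1 cultures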; details: S. cerevisiae wt1 strain (SPY 50644) growth inhibition, hits give high values
In short: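 Measured: growth of wt1 yeast under compound versus vehicle treatment, reported as inhibition.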

[2] = NCI Yeast Anticancer Drug Screen. Data for the rad50EPP+ strain (AID 151);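 also: 0% = growth of vehicle-treated control cultures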; details: S. cerevisiae rad50 mutant strain, hits give high values
In short: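 Exposing the rad50EPP+ strain to each compound, growth was compared with vehicle-only cultures to give inhibition.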

[3] = NCI Yeast Anticancer Drug Screen. Data for the mgt1 strain (AID 153); details: S. cerevisiae mgt1 mutant growth inhibition, hits give high values
In short: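 Genetically defined yeast (mgt1) treated with compound; inhibition of growth expressed against vehicle-treated controls.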

[4] = NCI Yeast Anticancer Drug Screen. Data for the rad50 strain (AID 155);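 also: 0% = growth of vehicle-only cultures of the same strain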; details: S. cerevisiae rad50 strain growth inhibition, hits give high values
In short: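 Growth of the mutant yeast was measured after compound exposure and referenced to vehicle-treated cultures.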

[5] = NCI Yeast Anticancer Drug Screen. Data for the mec2-1 strain (AID 157); details: S. cerevisiae mec2-1 strain, hits give high values
In short: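 Readout is yeast growth inhibition, normalised to vehicle-treated controls, in the mec2-1 strain exposed to compound.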

[6] = NCI Yeast Anticancer Drug Screen. Data for the rad14 strain (AID 159);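 also: 0% = growth of vehicle-treated control cultures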; details: S. cerevisiae rad14 strain growth inhibition, hits give high values
In short: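 Here, inhibition of yeast growth was measured after compound exposure, using a strain with a genetic defect in DNA damage repair and vehicle-treated cultures as the reference.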

[7] = NCI Yeast Anticancer Drug Screen. Data for the sgs1 mgt1 strain (AID 161);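 also: 0% = growth of cultures given vehicle only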; details: S. cerevisiae sgs1 mgt1 strain, hits give high values
In short: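 This yeast growth screen uses a strain with defined DNA-repair lesions; compound-treated growth is compared with vehicle-treated growth.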

[8] = NCI Yeast Anticancer Drug Screen. Data for the CLN2oe strain (AID 163);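 also: 0% = growth of vehicle-only control cultures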; details: S. cerevisiae CLN2oe strain, hits give high values
In short: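 Values reflect how much compound exposure reduced yeast growth, referenced to vehicle-exposed cells. Assay organism is a strain with a defined genetic change affecting cell-cycle control.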

[9] = NCI Yeast Anticancer Drug Screen. Data for the cln2 rad14 strain (AID 165);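 also: 0% = growth equal to vehicle treated cultures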; details: S. cerevisiae cln2 rad14 strain, hits give high values
In short: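 Relative to vehicle controls, growth inhibition of compound-treated cln2 rad14 yeast was recorded.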

[10] = NCI Yeast Anticancer Drug Screen. Data for the bub3 strain (AID 167); details: S. cerevisiae bub3 mutant strain, hits give high values
In short: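 Whole-cell yeast assay. The mutant strain was incubated with compounds, and growth inhibition was determined by comparison with vehicle-treated cells.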

[11] = NCI Yeast Anticancer Drug Screen. Data for the wt2 strain (AID 169);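 also: 0% = growth of vehicle-treated yeast cultures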; details: S. cerevisiae wt2 strain growth inhibition, hits give high values
In short: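 Values express reduction in yeast growth under compound treatment, referenced to vehicle-treated cells.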

[12] = NCI Yeast Anticancer Drug Screen. Data for the mlh1 strain (AID 171);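 also: 0% = growth of vehicle-treated control cultures of the same strain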; details: S. cerevisiae mlh1 strain growth inhibition, hits give high values
In short: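 Steps: expose the defined-mutant yeast strain to compound; expose a parallel culture to vehicle; measure growth; express compound effect as inhibition relative to the vehicle culture.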

[13] = NCI Yeast Anticancer Drug Screen. Data for the sgs1 strain (AID 173);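 also: 0% = growth of vehicle-only control cultures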; details: S. cerevisiae sgs1 mutant, hits give high values
In short: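 Treat defined-mutant yeast with compound; measure growth; calculate inhibition relative to vehicle-treated cells.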

[14] = NCI Yeast Anticancer Drug Screen. Data for the mlh1 rad18 strain (AID 175); details: S. cerevisiae mlh1 rad18 strain growth inhibition, hits give high values
In short: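 Test agents were incubated with a yeast strain of defined genotype (DNA damage repair defect). Inhibition of growth was derived by comparison with vehicle-exposed cultures.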

[15] = NCI Yeast Anticancer Drug Screen. Data for the rad18 strain (AID 177); details: S. cerevisiae rad18 mutant growth inhibition, hits give high values
In short: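 A genetically defined yeast mutant impaired in DNA damage repair was treated with test compounds, then its growth was measured against cultures receiving vehicle alone.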

[16] = NCI Yeast Anticancer Drug Screen. Data for the rad52 strain (AID 147);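 also: 0% = growth of vehicle-treated control cultures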; details: S. cerevisiae rad52 mutant growth inhibition, hits give high values
In short: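 Screen used a yeast mutant impaired in DNA repair. After compound exposure, growth was measured. Values reflect inhibition compared with vehicle-treated cells.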

[17] = at 5.0 µM (retest, dose inferred, filed as 0.5)
[18] = at 50.0 µM (retest, dose inferred, filed as 5.0)

Measured: growth inhibition

Cc1nc2ccc(NCCN(C)C)c3c(=O)c4ccccc4n1c23
inactive: [1]; at 1.2 µM 26% | [1]; at 3.7 µM 25% | [1]; at 11.0 µM 37% | [1]; at 33.0 µM 31% | [1]; at 100.0 µM 26% | [2]; at 1.2 µM 26% | [2]; at 3.7 µM 11% | [2]; at 11.0 µM 40% | [2]; at 33.0 µM 55% | [2]; at 100.0 µM 65% | [3]; at 1.2 µM 27% | [3]; at 3.7 µM 31% | [3]; at 11.0 µM 33% | [3]; at 33.0 µM 27% | [3]; at 100.0 µM 38% | [4]; at 1.2 µM 43% | [4]; at 3.7 µM 50% | [4]; [17] 28% | [4]; at 50.0 µM -1.8% | [5]; at 1.2 µM 25% | [5]; at 3.7 µM 30% | [5]; [17] 16% | [5]; at 11.0 µM 41% | [5]; at 33.0 µM 42% | [5]; [18] 25% | [5]; at 50.0 µM 6.95% | [5]; at 100.0 µM 37% | [6]; at 1.2 µM 6% | [6]; at 3.7 µM 11% | [6]; at 11.0 µM 6% | [6]; at 33.0 µM 12% | [6]; at 100.0 µM 20% | [7]; [17] 1% | [7]; [18] 15% | [7]; at 50.0 µM -6.05% | [8]; at 1.2 µM 5% | [8]; at 3.7 µM 22% | [8]; at 11.0 µM 20% | [8]; at 33.0 µM -2% | [8]; at 100.0 µM 19% | [9]; [17] 10% | [9]; [18] 25% | [9]; at 50.0 µM 10.2% | [10]; at 1.2 µM 5% | [10]; at 3.7 µM 4% | [10]; [17] -10% | [10]; at 11.0 µM 9% | [10]; at 33.0 µM 11% | [10]; [18] 21% | [10]; at 50.0 µM -2.7% | [10]; at 100.0 µM 9% | [11]; at 1.2 µM -32% | [11]; at 3.7 µM -38% | [11]; at 11.0 µM -43% | [11]; at 33.0 µM -39% | [11]; at 100.0 µM -19% | [12]; at 1.2 µM 27% | [12]; at 3.7 µM 31% | [12]; at 11.0 µM 33% | [12]; at 33.0 µM 27% | [12]; at 100.0 µM 38% | [13]; at 1.2 µM 23% | [13]; at 3.7 µM 33% | [13]; at 11.0 µM 24% | [13]; at 33.0 µM 24% | [13]; at 100.0 µM 35% | [14]; [17] 11% | [14]; [18] 43% | [15]; at 1.2 µM 8% | [15]; at 3.7 µM 23% | [15]; at 11.0 µM 29% | [15]; at 33.0 µM 39% | [15]; at 100.0 µM 51%
active: [4]; at 11.0 µM 75% | [4]; at 33.0 µM 89% | [4]; [18] 79% | [4]; at 100.0 µM 92% | [14]; at 50.0 µM 78.9%

OC(c1ccc(Br)cc1)(c1cccs1)C1CC1 (stereo not drawn)
active: [16]; at 33.0 µM 92% | [16]; at 100.0 µM 87% | [1]; at 33.0 µM 97% | [1]; at 100.0 µM 96% | [2]; at 100.0 µM 91% | [4]; at 33.0 µM 94% | [4]; [18] 100% | [4]; at 50.0 µM 91.2% | [4]; at 100.0 µM 94% | [5]; at 33.0 µM 99% | [5]; [18] 100% | [5]; at 50.0 µM 93.2% | [5]; at 100.0 µM 97% | [6]; at 33.0 µM 97% | [6]; at 100.0 µM 97% | [7]; [18] 99% | [8]; at 33.0 µM 96% | [8]; at 100.0 µM 96% | [9]; [18] 99% | [10]; at 33.0 µM 94% | [10]; [18] 100% | [10]; at 100.0 µM 93% | [11]; at 33.0 µM 97% | [11]; at 100.0 µM 96% | [12]; at 33.0 µM 96% | [12]; at 100.0 µM 95% | [13]; at 33.0 µM 95% | [13]; at 100.0 µM 95% | [14]; [18] 100% | [14]; at 50.0 µM 92% | [15]; at 33.0 µM 94% | [15]; at 100.0 µM 91%
inactive: [16]; at 1.2 µM 13% | [16]; at 3.7 µM 21% | [16]; at 11.0 µM 57% | [1]; at 1.2 µM -19% | [1]; at 3.7 µM 3% | [1]; at 11.0 µM 17% | [2]; at 1.2 µM 3% | [2]; at 3.7 µM 35% | [2]; at 11.0 µM 27% | [2]; at 33.0 µM 17% | [4]; at 1.2 µM 3% | [4]; at 3.7 µM 21% | [4]; [17] 57% | [4]; at 11.0 µM 56% | [5]; at 1.2 µM 18% | [5]; at 3.7 µM 22% | [5]; [17] 61% | [5]; at 11.0 µM 53% | [6]; at 1.2 µM 5% | [6]; at 3.7 µM 13% | [6]; at 11.0 µM 27% | [7]; [17] -7% | [8]; at 1.2 µM 6% | [8]; at 3.7 µM 2% | [8]; at 11.0 µM 26% | [9]; [17] 45% | [10]; at 1.2 µM 38% | [10]; at 3.7 µM 48% | [10]; [17] 48% | [10]; at 11.0 µM 62% | [11]; at 1.2 µM -12% | [11]; at 3.7 µM 8% | [11]; at 11.0 µM 31% | [12]; at 1.2 µM -15% | [12]; at 3.7 µM 4% | [12]; at 11.0 µM 38% | [13]; at 1.2 µM 17% | [13]; at 3.7 µM 29% | [13]; at 11.0 µM 57% | [14]; [17] 46% | [15]; at 1.2 µM 1% | [15]; at 3.7 µM 24% | [15]; at 11.0 µM 54%

COc1ccc(CCN2C(=O)C=CC2=O)cc1OC
active: [16]; at 11.0 µM 79% | [16]; at 33.0 µM 99% | [16]; at 100.0 µM 99% | [1]; at 33.0 µM 99% | [1]; at 100.0 µM 99% | [2]; at 11.0 µM 82% | [2]; at 33.0 µM 96% | [2]; at 100.0 µM 98% | [4]; at 33.0 µM 98% | [4]; at 50.0 µM 83.2% | [4]; at 100.0 µM 98% | [5]; at 11.0 µM 79% | [5]; at 33.0 µM 100% | [5]; at 50.0 µM 92.3% | [5]; at 100.0 µM 100% | [7]; [17] 74% | [7]; [18] 98% | [8]; at 11.0 µM 81% | [8]; at 33.0 µM 99% | [8]; at 100.0 µM 99% | [9]; [17] 78% | [9]; [18] 99% | [10]; [17] 97% | [10]; at 11.0 µM 88% | [10]; at 33.0 µM 99% | [10]; [18] 97% | [10]; at 100.0 µM 99% | [11]; at 33.0 µM 99% | [11]; at 100.0 µM 99% | [12]; at 33.0 µM 99% | [12]; at 100.0 µM 98%
inactive: [16]; at 1.2 µM 13% | [16]; at 3.7 µM 37% | [1]; at 1.2 µM -1% | [1]; at 3.7 µM 7% | [1]; at 11.0 µM 62% | [2]; at 1.2 µM 7% | [2]; at 3.7 µM 50% | [4]; at 1.2 µM 4% | [4]; at 3.7 µM 18% | [4]; [17] 27% | [4]; at 11.0 µM 67% | [4]; [18] 51% | [5]; at 1.2 µM 5% | [5]; at 3.7 µM 38% | [5]; [17] 43% | [5]; [18] 42% | [8]; at 1.2 µM 17% | [8]; at 3.7 µM 33% | [10]; at 1.2 µM 15% | [10]; at 3.7 µM 43% | [11]; at 1.2 µM -21% | [11]; at 3.7 µM 5% | [11]; at 11.0 µM 48% | [12]; at 1.2 µM -19% | [12]; at 3.7 µM 4% | [12]; at 11.0 µM 53% | [13]; at 1.2 µM 1% | [13]; at 3.7 µM 5% | [13]; at 11.0 µM 38%
